# Results reported in the antibiotic and cytotoxicity screens of Wong et al. (2023).
# Hit rate of the full screen: of about 39,000 compounds, about 3,300 (8.5%) were called active. The list comes from a sample in which actives are over-represented; it also holds similar structures and randomly drawn compounds.
# Test system: HepG2
# Assay: cytotoxicity call (relative viability < 0.9)
# Settings: 10 µM
row,Structure (SMILES),cytotoxicity call
1,C[C@@H]1CN([C@@H](C)CO)C(=O)c2cc(NC(=O)CCC(F)(F)F)ccc2O[C@H]1CN(C)Cc1ccc(Oc2ccccc2)cc1,inactive
2,C[C@H](CO)N1C[C@H](C)[C@H](CN(C)Cc2ccc(-c3ccccc3)cc2)Oc2ccc(NC(=O)Cc3cn(C)c4ccccc34)cc2CC1=O,inactive
3,O=C([O-])C(O)C(O)C(O)C(O)C(O)CO.O=C([O-])C(O)C(O)C(O)C(O)C(O)CO.[Ca+2] (centres undefined),inactive
4,Cc1ccc(S(=O)(=O)N(C)C[C@H]2Oc3ccc(NS(=O)(=O)c4ccc(F)cc4)cc3CC(=O)N([C@@H](C)CO)C[C@H]2C)cc1,inactive
5,COCCNC(=O)c1ccc(N2C[C@H]3C[C@@H](C2)c2cccc(=O)n2C3)c(NC(=O)c2ccc(OC)cc2)c1,inactive
6,Brc1cccc2ocnc12,inactive
7,C[C@H](CO)N1C[C@H](C)[C@H](CN(C)Cc2ccc(Oc3ccccc3)cc2)Oc2c(NC(=O)NC3CCCCC3)cccc2C1=O,active
8,CC1(C)NC(=O)N(c2ccc([N+](=O)[O-])c(C(F)(F)F)c2)C1=O,inactive
9,C[C@@H]1CN([C@@H](C)CO)C(=O)c2cc(NC(=O)Nc3ccc(F)cc3)ccc2O[C@@H](C)CCCCO[C@@H]1CN(C)Cc1ccc(C(F)(F)F)cc1,inactive
10,O=C1CN(S(=O)(=O)Cc2ccccc2)C[C@H]2[C@@H](c3ccc(C#Cc4cccc(F)c4)cc3)[C@@H](CO)N12,inactive
11,C[C@@H]1CN([C@H](C)CO)C(=O)Cc2cc(NC(=O)Cc3cn(C)c4ccccc34)ccc2O[C@@H]1CN(C)S(=O)(=O)c1cn(C)cn1,inactive
12,CC(C)(C)OC(=O)C[C@@H]1CC=CC[C@@H](CC(=O)NCCO)C(=O)N[C@@H](Cc2c[nH]c3ccccc23)COC1=O,inactive
13,O=C(N[C@@H](c1ccccc1)c1ccc2ccccc2n1)C1CCN(Cc2ccc(Cl)c(Cl)c2)CC1,inactive
14,Cc1cc(C(=O)Nc2cccc3c2O[C@H](CN(C)S(=O)(=O)c2c(C)noc2C)[C@H](C)CN([C@H](C)CO)C3=O)n(C)n1,inactive
15,C[C@@H]1CN([C@@H](C)CO)C(=O)c2cc(NC(=O)CCCN(C)C)ccc2O[C@@H](C)CCCCO[C@@H]1CN(C)S(C)(=O)=O,inactive
16,C[C@@H]1CN([C@@H](C)CO)C(=O)c2cc(C#CC3(O)CCCC3)cnc2O[C@@H]1CN(C)C(=O)Nc1ccc2c(c1)OCO2,inactive
17,C[C@@H]1CN([C@H](C)CO)C(=O)c2cc(NS(=O)(=O)c3ccccc3)ccc2O[C@@H](C)CCCCO[C@@H]1CN(C)S(C)(=O)=O,inactive
18,COCCOC(=O)N1C(=O)[C@@]2(c3cc(C#CCCO)ccc31)[C@H](c1ccc(O)cc1)N1[C@H](c3ccccc3)[C@H](c3ccccc3)OC(=O)[C@H]1[C@@H]2C(=O)N1CCc2cc(OC)c(OC)cc2C1,inactive
19,C[C@H]1CN([C@@H](C)CO)C(=O)c2cc(NC(=O)Nc3ccc(F)cc3)ccc2O[C@@H]1CN(C)C(=O)Nc1ccc(C(F)(F)F)cc1,inactive
20,CCOc1ccc(Nc2c3ccccc3nc3ccccc23)cc1,active
21,CC(C)NC(=O)Nc1ccc2c(c1)CC(=O)N([C@H](C)CO)C[C@@H](C)[C@@H](CN(C)Cc1ccc(-c3ccccc3)cc1)O2,active
22,C[C@@H]1CN([C@@H](C)CO)C(=O)c2cc(NS(=O)(=O)c3cccs3)ccc2O[C@@H](C)CCCCO[C@H]1CN(C)S(=O)(=O)c1ccc(Cl)cc1,active

row,Structure (SMILES),cytotoxicity call
1,Cc1ccc(-c2cnc3c(c2)C(=O)N([C@@H](C)CO)C[C@H](C)[C@H](CN(C)C(=O)Cc2ccncc2)O3)cc1,inactive
2,O=S(=O)(NCC[C@H]1CC[C@H](NS(=O)(=O)c2ccccc2Cl)[C@@H](CO)O1)c1ccc(F)cc1,active
3,COc1cc2nc(N3CCCN(Cc4ccccc4)CC3)nc(Nc3ccc(F)c(Cl)c3)c2cc1OC,active
4,COc1ccc(C#Cc2cccc(-c3nc(C(=O)N4CCN(Cc5ccccc5)CC4)cc4c3[C@H](CCO)N(S(=O)C(C)(C)C)C4)c2)cc1OC (some centres undefined),inactive
5,CCN(CC)CCOC(=O)C(c1ccccc1)C1CCCCC1.Cl (centres undefined),active
6,C[C@@H]1CCCCO[C@@H](CN(C)S(C)(=O)=O)[C@H](C)CN([C@@H](C)CO)C(=O)c2cc(NS(C)(=O)=O)ccc2O1,inactive
7,O=C(C[C@H]1C[C@@H]2c3cc(NC(=O)Nc4ccc(C(F)(F)F)cc4)ccc3O[C@@H]2[C@H](CO)O1)NCc1cc(F)ccc1F,inactive
8,C[C@H](CO)N1C[C@H](C)[C@H](CN(C)Cc2ccc(C(=O)O)cc2)Oc2ccc(NC(=O)Nc3ccc(C(F)(F)F)cc3)cc2C1=O,inactive
9,Cc1ccc(S(=O)(=O)N2C[C@@H](O)COC[C@@H]3O[C@@H](CC(=O)NCc4ccc(Cl)c(Cl)c4)CC[C@H]32)cc1,active
10,C[C@@H]1CN([C@@H](C)CO)S(=O)(=O)c2ccc(C#Cc3ccncc3)cc2O[C@@H]1CN(C)C(=O)Nc1ccc2c(c1)OCO2,active
11,C[C@H]1CN([C@@H](C)CO)C(=O)Cc2cc(NC(=O)NC3CCCCC3)ccc2O[C@@H]1CN(C)C(=O)Nc1cccc2ccccc12,inactive
12,C[C@H]1CN([C@@H](C)CO)C(=O)Cc2cc(NC(=O)NC3CCCCC3)ccc2O[C@H]1CN(C)Cc1ccc(C(=O)Nc2ccccc2N)cc1,active
13,C[C@@H]1CCCCO[C@H](CN(C)Cc2ccc(C(F)(F)F)cc2)[C@H](C)CN([C@H](C)CO)C(=O)c2cc(NC(=O)C3CCCCC3)ccc2O1,inactive
14,O=C(CCCN1CCN(c2ccccn2)CC1)c1ccc(F)cc1,inactive
15,COC(=O)c1c2oc(c1C(=O)OC)C(=O)N[C@@H](Cc1ccccc1)Cn1cc(nn1)CNC(=O)[C@@H](Cc1ccccc1)NC(=O)N[C@@H](CO)CC2,inactive
16,COc1ccccc1S(=O)(=O)N[C@H]1CC[C@H](CCNC(=O)C2CC2)O[C@@H]1CO,inactive
17,C[C@@H]1CCCCO[C@H](CN(C)C(=O)c2ccccc2)[C@H](C)CN([C@@H](C)CO)C(=O)c2cc(NC(=O)Nc3cccc4ccccc34)ccc2O1,inactive
18,COc1ccc(S(=O)(=O)Nc2ccc3c(c2)C(=O)N([C@@H](C)CO)C[C@H](C)[C@H](CN(C)Cc2ccc4c(c2)OCO4)OCCCC[C@H](C)O3)cc1,inactive
19,C[C@H](CO)N1C[C@H](C)[C@@H](CN(C)S(=O)(=O)c2ccccc2)OCCCC[C@H](C)Oc2ccc(NS(=O)(=O)c3ccc(Cl)cc3)cc2C1=O,inactive
20,C[C@@H]1CN([C@@H](C)CO)S(=O)(=O)c2ccc(-c3ccncc3)cc2O[C@H]1CN(C)Cc1ccc(Oc2ccccc2)cc1,active
21,Cc1cc(=O)nc2[nH][nH]c(=S)n12,inactive
22,CN(C)Cc1nc(=O)c2ccccc2[nH]1,inactive

row,Structure (SMILES),cytotoxicity call
1,C[C@@H]1CN([C@H](C)CO)C(=O)CCCn2cc(nn2)CO[C@@H]1CN(C)S(=O)(=O)c1ccc2c(c1)OCCCO2,inactive
2,C[C@H](CO)N1C[C@H](C)[C@H](CN(C)Cc2ccc(Oc3ccccc3)cc2)Oc2ccc(NC(=O)CCCCCC(=O)Nc3ccccc3N)cc2CC1=O,inactive
3,C[C@@H]1CN([C@@H](C)CO)S(=O)(=O)c2ccc(C#Cc3ccccc3F)cc2O[C@H]1CN(C)CC1CC1,inactive
4,COc1ccc(NC(=O)N(C)C[C@@H]2OCCCC[C@@H](C)Oc3ccc(NC(=O)CCC(F)(F)F)cc3C(=O)N([C@@H](C)CO)C[C@H]2C)cc1,inactive
5,COc1ccc(NC(=O)N(C)C[C@@H]2OCCCC[C@@H](C)Oc3ccc(NC(=O)NC(C)C)cc3C(=O)N([C@@H](C)CO)C[C@H]2C)cc1,inactive
6,C[C@@H]1CCCCO[C@H](CN(C)S(=O)(=O)c2ccc(F)cc2)[C@@H](C)CN([C@H](C)CO)C(=O)c2cc(NC(=O)Nc3ccc4c(c3)OCO4)ccc2O1,active
7,C[C@@H]1CN([C@@H](C)CO)C(=O)c2cc(C#CCN(C)C)cnc2O[C@H]1CN(C)C(=O)c1ccc2c(c1)OCO2,inactive
8,Cc1noc(C)c1NC(=O)Nc1ccc2c(c1)C(=O)N([C@H](C)CO)C[C@H](C)[C@H](CN(C)S(=O)(=O)c1cccs1)OCCCC[C@@H](C)O2,inactive
9,COc1cccc(S(=O)(=O)Nc2ccc3c(c2)[C@@H]2C[C@@H](CC(=O)NCc4cccc(F)c4)O[C@@H](CO)[C@@H]2O3)c1,inactive
10,C[C@@H]1CN([C@H](C)CO)C(=O)c2cccc(NS(=O)(=O)c3ccc(F)cc3)c2O[C@@H]1CN(C)Cc1ccc(-c2ccccc2)cc1,inactive
11,C[C@@H]1CCCCO[C@H](CN(C)Cc2ccc(C(F)(F)F)cc2)[C@H](C)CN([C@H](C)CO)C(=O)c2cc(NC(=O)c3ccncc3)ccc2O1,inactive
12,C[C@H]1CN([C@@H](C)CO)C(=O)Cc2cc(NS(C)(=O)=O)ccc2O[C@H]1CN(C)Cc1ccc(C(=O)O)cc1,inactive
13,O=C(C[C@H]1C[C@H]2c3cc(NC(=O)NC4CCCC4)ccc3O[C@H]2[C@H](CO)O1)NCc1ccc2c(c1)OCO2,inactive
14,COc1ccc([N+](=O)[O-])cc1CNCCO,inactive
15,O=C(C[C@@H]1C=C[C@@H](NC(=O)CN2CCOCC2)[C@H](CO)O1)NCCc1ccccc1,inactive
16,Cc1[nH]c(/C=C2\C(=O)Nc3ccc(S(=O)(=O)Cc4c(Cl)cccc4Cl)cc32)c(C)c1C(=O)N1CCC[C@@H]1CN1CCCC1,active
17,Cc1ccc(S(=O)(=O)N(C)C[C@H]2OCCCC[C@H](C)Oc3ccc(NS(=O)(=O)c4ccc(F)cc4)cc3C(=O)N([C@@H](C)CO)C[C@@H]2C)cc1,inactive
18,CC(C)NC(=O)N(C)C[C@@H]1OCCCC[C@@H](C)Oc2ccc(NC(=O)Nc3ccccc3)cc2C(=O)N([C@H](C)CO)C[C@@H]1C,inactive
19,C[C@H]1CN([C@@H](C)CO)C(=O)Cc2cc(NC(=O)CCCCCC(=O)Nc3ccccc3N)ccc2O[C@H]1CN(C)C(=O)Nc1cccc2ccccc12,inactive
20,C[C@@H]1CN([C@@H](C)CO)C(=O)c2cccc(NC(=O)CCCCCC(=O)Nc3ccccc3N)c2O[C@@H]1CN(C)Cc1ccc(Cl)c(Cl)c1,inactive
